# Measured values as given in PubChem BioAssay (NCI).
# This is part of a sample that, as a whole, favours compounds with a hit. Of some 83,000 tested, about 20% had one in any assay.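 A percent growth of 40 corresponds to 60% growth inhibition; 0 means no net growth; -100 means all cells died. Active threshold: below 10.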 Values without a mark were called inactive. Activity calls are given as the source filed them.
# System: SNB-75 CNS
# Experiment: NCI-60 one-dose screen, 48 h (100 = growth as untreated, 0 = no growth, -100 = all killed)
# Settings: 10 µM unless noted
row,SMILES,growth
1,COc1cc(-c2nnc(-c3nc(-c4cc(OC)c(OC)c(OC)c4)n4ccccc34)o2)ccc1N,75%
2,O=C(Nc1ccc2c(c1)C(=O)c1ccccc1-2)c1ccccc1,86.6%
3,COc1ccc(CNC(=O)c2c(C)n([O-])c3ccc(OC)cc3[n+]2=O)cc1,99.1%
4,N#CC(C#N)C(C#N)C#N,82%
5,CC[N+](CCCCCCCCCC[N+](CC)(c1ccccn1)c1ccccn1)(c1ccccn1)c1ccccn1,6.81% (active)
6,CCCCCCCSc1ncnc2[nH]ncc12,59.3%
7,CC(C)N(Cc1ccccc1)c1c(S)ssc1=S,-2.3% (active)
8,O=C(NCCNC(=O)Oc1cccc2ccccc12)Oc1cccc2ccccc12,89.5%
9,Cc1[nH]c(=O)[nH]c(=O)c1CCSSCCc1c(C)[nH]c(=O)[nH]c1=O,97.1%
10,CC(C)N(Cc1ccccc1)c1c(Cl)ssc1=O,113%
11,COc1cnc2c(c1)C(=O)c1c-2n(CCCN2CCCC2)c(=O)c2cc(F)ccc12,-18.9% (active)
12,CSc1nc(-c2ccc(O)cc2O)c2c(=O)[nH]c(Nc3ccc(S(=O)(=O)Nc4nc(C)cc(C)n4)cc3)nc2n1,73.1%
13,c1ccc(COc2ccc(Nc3ncnc4c3cnn4-c3ccccc3)cc2)cc1,102%
14,O=C1/C(=C/c2ccc(F)cc2)Cc2ccccc21,83.4%
15,CC[n+]1c(/C=C/c2ccc(N3CCCC3)cc2)cccc1/C=C/c1ccc(N2CCCC2)cc1,-92.7% (active)
16,ICCC(c1ccccc1)(c1ccccc1)c1ccccc1,50.3%
17,O=C(CSc1nnc(-c2cc(-c3ccccc3)nc3ccccc23)o1)c1ccc(Br)cc1,97.4%
18,O=c1[nH]c(SCc2ccccc2)nc2nc(Nc3ccc(NC(=S)Nc4ccccc4)cc3)nc(-c3ccc(O)cc3O)c12,84.6%
19,Cc1cc(Cl)ccc1Nc1nc(C(F)(F)F)ccc1C(=O)N/N=C/c1ccc(Cl)cc1,-21.9% (active)
20,Cc1sc2nc3c4ccccc4c(NCCCN(C)C)nn3c(=O)c2c1C,54.3%

row,SMILES,growth
1,C[C@H](C(=O)N[C@@H](Cc1ccc(-c2ccccc2)cc1)C(=O)NC1CC(C)(C)NC(C)(C)C1)c1ccc(-c2ccccc2)c(F)c1,13.3%
2,Cc1csc(C#Cc2cncc(O)c2)n1,139%
3,CN[C@@H]1C(OC2[C@H](O[C@H]3[C@H](O)[C@@H](O)[C@H](N=C(N)N)[C@@H](O)[C@@H]3N=C(N)N)OC(C)[C@]2(O)CO)OC(CO)C(O)C1O (some centres undefined),103%
4,COCCOCCOCCOCCOc1ccc2c(c1)C(=O)c1nc3ncccc3c(=O)n1-2,-61.1% (active)
5,N#CC1c2ccccc2C=CN1C(=O)N(c1ccccc1)c1ccccc1 (centres undefined),68.6%
6,Nc1ccc2c(c1)C(=O)c1cc(Cl)c(Cl)cc1-2,68.7%
7,COc1ccc2c(c1)C(=Nc1cc(OC)c(OC)c(OC)c1)C(=O)N2,104%
8,CN(C)CCCN=c1cc2c(=O)n(CCCN(C)C)c(=O)c3c(NCCCN(C)C)cc4c(O)n(CCCN(C)C)c(=O)c1c4c3-2,-66.9% (active)
9,COc1ccc(-c2cnc(SCC(=O)Nc3ccc(-c4nc5ccccc5s4)cc3)n2-c2ccc(OC)cc2)cc1,93.5%
10,O=c1[nH]cc(Nc2cc(Cl)c3nonc3c2[N+](=O)[O-])c(=O)[nH]1,119%
11,CCOC(=O)Nc1cc(-c2ccc(C)c(NS(C)(=O)=O)c2)nn2c(C)nnc12,1.74% (active)
12,NS(=O)(=O)c1cc2c(cc1Cl)NC=NS2(=O)=O,96.3%
13,COc1ccc2ncccc2c1Cc1c(OC)ccc2ncccc12,44.1%
14,c1ccc(-c2n(Cc3ccc4ccccc4c3)cc[n+]2Cc2ccc3ccccc3c2)cc1,-29.5% (active)
15,CC1CN(CC(O)c2ccc(Br)cc2)CCO1 (centres undefined),91.4%
16,CC[C@@H](C)/C=C(C)/C=C/C(=O)c1c(O)c(-c2ccc(O)cc2)cn(OC2CC(=O)CCC(C)OC(=O)CC2O)c1=O (some centres undefined),18%
17,CCCCc1n(Cc2ccc3ccccc3c2)cc[n+]1Cc1ccc2ccccc2c1,-18% (active)
18,COc1cc(/C=C2\SC(N3CCCCC3)=NC2=O)ccc1OCCCCCCOc1ccc(/C=C2\SC(N3CCCCC3)=NC2=O)cc1OC,18.8%
19,CCCCCCCCN(CCO)CCCCCCCC,96.5%
